From PubChem BioAssay AID720504 (National Center for Advancing Translational Sciences (NCATS), 2013)
About 10,000 (2.8%) of roughly 360,000 compounds were called active. Another 4% or so got no clear call; they are omitted. Calls come from the whole dose curve; as a rule, active = well fitted inhibition curve with a large enough effect; inconclusive = small, poorly fitted or top-dose-only effect; inactive = flat fitted curve, though single readings scatter. The entries come from a sample that favours actives as a whole.

These compounds were tested against Serine/threonine-protein kinase PLK1 (Homo sapiens) (UniProt P53350) (assay: qHTS for Inhibitors of PLK1-PDB (polo-like kinase 1 - polo-box domain): Primary Screen). Details: Plk1 PBD binding of FITC phosphopeptide, fluorescence polarization.
% is set by controls: 0 for no effect and ±100 for the full control effect; potency is the fitted concentration of half-maximal effect.
Note: nearly all actives have a fitted effect of over 65% in size.
Throughout, for Max response, negative = inhibition: series mostly up to about 57 µM.

Serine/threonine-protein kinase PLK1 (Homo sapiens), sequence (P53350 whole entry, looked up, the tested form may be a part): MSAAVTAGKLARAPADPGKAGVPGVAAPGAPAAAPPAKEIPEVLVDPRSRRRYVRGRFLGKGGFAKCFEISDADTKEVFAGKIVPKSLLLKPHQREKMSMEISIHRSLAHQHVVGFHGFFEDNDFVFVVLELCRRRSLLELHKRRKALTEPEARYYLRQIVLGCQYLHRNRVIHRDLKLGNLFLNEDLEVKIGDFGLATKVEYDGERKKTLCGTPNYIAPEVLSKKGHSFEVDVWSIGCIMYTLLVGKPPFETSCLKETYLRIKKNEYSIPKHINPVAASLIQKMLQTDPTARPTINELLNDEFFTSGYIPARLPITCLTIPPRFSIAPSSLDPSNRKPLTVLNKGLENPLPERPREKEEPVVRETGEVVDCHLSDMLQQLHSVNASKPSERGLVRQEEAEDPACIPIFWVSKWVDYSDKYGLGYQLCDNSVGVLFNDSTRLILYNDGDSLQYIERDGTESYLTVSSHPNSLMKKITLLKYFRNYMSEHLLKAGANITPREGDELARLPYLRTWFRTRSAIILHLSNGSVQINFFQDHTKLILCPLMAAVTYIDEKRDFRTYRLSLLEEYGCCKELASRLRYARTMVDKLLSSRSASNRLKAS

Max response, negative = inhibition, inactive:
COc1ccc(NS(=O)(=O)c2ccc3oc(SCC(N)=O)nc3c2)cc1 -0.392%, Cc1ccc(CN2CCN(Cc3ccc4ncccc4c3)CC2CCO)cc1 (stereo not given) -1.02%, N#Cc1ccc(/C=C2\CCn3c2nc2cc(C(=O)O)ccc2c3=O)cc1 -8.35%, Cc1ccccc1-c1csc(C(O)c2cccc(Cl)c2)n1 (stereo not given) -10.6%, Cc1ccc(-c2c(N)nc3ncccn23)cc1 2.55%, CNc1cc(-c2c(OC)cccc2OC)ncn1 -6.78%, CCN(CC)CCn1c2c(c(SCC(=O)Nc3nc4ccccc4s3)nc1=O)CCCC2 -2.27%, CCCCC[C@H](C)N1C[C@@H](COCc2ccccc2)Oc2cc(N3CCC[C@@H]3CO)ccc2S1(=O)=O -6.61%, Cc1cccc(C)c1NC(=O)C(c1cccc(F)c1)N1CCN(C)CC1 (stereo not given) -7.61%, O=c1[nH][nH]c2c1[C@H](c1ccc(Cl)cc1)O[C@H](CCc1ccccc1)C2 -16.9%, COc1ccc(CNC(=O)c2ccc(-c3cccnc3)c3ccoc23)cc1OC -7.35%, CCOC(=O)CNc1nc(Cl)nc(Nc2ccc(OC)cc2OC)n1 0.534%, COc1cccc(-c2cnc3c(NC(C)=O)cc(-c4cc(F)ccc4OC)cn23)c1 -5.58%, CCN(C(=O)CSc1cccc[n+]1[O-])c1ccccc1 4.89%, O=S1(=O)CCN(Cc2ccccc2)CC1 -2.26%, COc1ccc(C(C)(NC(C)=O)c2nc(-c3ccc(S(C)(=O)=O)cc3)cs2)cc1 (stereo not given) 0.405%, OC[C@@H]1CN(Cc2ccc(Cl)cc2)C[C@H](n2cnc3c(NCc4ccncc4)ncnc32)O1 -6.44%, N#CC1(Nc2ccc3c4c(cccc24)CC3)CCCCC1 -12.6%, O=C1Nc2ccc(Br)cc2/C1=N/N=C/C1=C(N2CCOCC2)C(=C\c2ccccc2)/CC1 -6.57%, Cc1cc(C(=O)COC(=O)C2CC2)c(C)n1-c1ccc(F)cc1 3.31%, COC(=O)[C@]12CCCCC=C1N(Cc1ccco1)C(=O)[C@H](CC(=O)NCCCCc1ccccc1)C2 -4.79%, CC(=O)Nc1cccc(-c2cc(NC(C)=O)c3ncc(-c4ccccc4)n3c2)c1 -16.7%, COc1ccc(-c2cc(C(=O)N3CCN(c4ccc(F)cc4)CC3)no2)cc1 -9.29%, Cc1cccc(C)c1NC(=O)C(c1cccc2ccccc12)n1c(=O)c(-c2ccco2)nc2ccccc21 (stereo not given) -15.3%, COc1ccc(OC)c(CN2C(=O)CCC2(C)c2nnnn2Cc2ccccc2)c1 (stereo not given) -0.666%, Nc1nc2ncccn2c1-c1ccccc1 -5.06%, Cc1c(C(=O)NCC2CC2)sc(=O)n1Cc1cccc(F)c1 3.08%, O=C(COc1ccc(S(=O)(=O)Nc2cccc(C(F)(F)F)c2)cc1)N1CCOCC1 -3.59%, CC1CCN(c2nc3c(c(=O)[nH]c(=O)n3C)n2CCCc2ccccc2)CC1 -10.5%, N#Cc1c(-c2ccc(F)cc2)nc(-c2ccccc2)[nH]c1=O -13.6%, CC(C)(C)NC(=O)NC(=O)COC(=O)C1c2ccccc2Oc2ccccc21 -13.1%, COC(=O)C(Cc1c[nH]c2ccccc12)NC(=O)CCNC(=O)c1ccco1 (stereo not given) 3.99%, COC(=O)c1ccc2nc(-c3ccc(Cl)cc3)c(Cc3cccc(F)c3)n2c1 1.38%, COc1ccc(S(=O)(=O)N2CCCCCC2)cc1C(=O)N(C)Cc1cccc(OC)c1OC -7.8%, Nc1[nH]c(C(=O)c2ccccc2)c(-c2ccc(Br)cc2)c1C(=O)NC1CC1 -9.8%, CCOc1ccc(/C=N/NC(=O)CSc2ccccn2)cc1O -2.2%, Nc1nnc(SCC(=O)Nc2ccc3nc(SCC(=O)Nc4ccccc4)sc3c2)s1 2.76%, CC(C)(C)NC(=O)NC(=O)COC(=O)Cn1c(C(F)(F)F)nc2ccccc21 -11.6%, CC1(C(=O)NS(=O)(=O)c2cccc(F)c2)CCN1C(=O)Cc1ccc(Cl)cc1Cl (stereo not given) 1.99%, COc1ccc(CCN2CC(C(=O)OCC(=O)NCc3ccccc3Cl)CC2=O)cc1OC (stereo not given) -3.96%, Cc1nc2c(OCc3cccc(Cl)c3)cccn2c1N(C)CC1CC1 -10.4%, CN(C)c1ccc(/C=N/NC(=O)C(O)c2ccc(Br)cc2)cc1 (stereo not given) -14.9%, COC(=O)[C@]12CCCCC=C1N(Cc1ccc3c(c1)OCO3)C(=O)[C@H](CC(=O)NCc1cccs1)C2 -8.01%, Cc1cc(NC(=O)CCC(=O)N(CC(=O)NCC2CCCO2)c2ccccc2C)no1 (stereo not given) -1.5%, Cc1ccccc1NC(=O)Cc1nc(COC(=O)C(C)(C)Oc2ccc(Cl)cc2)cs1 -1.61%, O=C(NCCc1cccc(F)c1)C1CC(O)CN1C(=O)Nc1ccccc1 (stereo not given) -1.53%, CCCCc1ccc(S(=O)(=O)NC(=O)C2(C)CCN2C(=O)c2c(C)noc2C)cc1 (stereo not given) -12%, Cc1cc2c(cc1C)N1C(=O)c3cc4ccccc4cc3NC(=O)C1C(=O)N2 (stereo not given) -4.16%, CC1=C(C(=O)N2CCOCC2)CC(CC(=O)NCCN2CCOCC2)C(=O)N1CCC1=CCCCC1 (stereo not given) 1.89%, CCN(CC)C(=O)C1=C(C)N(Cc2ccc(C(C)(C)C)cc2)C(=O)C(CC(=O)NCc2cccc3ccccc23)C1 (stereo not given) -4.44%, Cc1ccc(-n2c(Cc3cccs3)nnc2SCC(=O)OC(C)C)cc1 -2.98%, CC(=O)c1c(C)[nH]c(=S)c(C#N)c1-c1ccc(F)cc1 -8.58%, COc1ccc(C(C(=O)NCc2ccccc2)n2c(=O)c(-c3ccccc3)nc3ccccc32)cc1 (stereo not given) -13.5%, CCCNC(=O)c1cc(C2CCCCN2C(=O)OC)on1 (stereo not given) -6.79%, NS(=O)(=O)c1ccc(CCNC(=O)CN2C(=O)c3ccccc3S2(=O)=O)cc1 -4.84%, COc1ccccc1N1CCN(c2nc(C)cc(=O)[nH]2)CC1 -12.7%, Cc1ccc(-c2nn(-c3ccccc3)cc2C(=O)NC2CCC(O)CC2)cc1 (stereo not given) 6.03%, CSc1ccccc1C(=O)NCc1ccccc1 -11.2%, CSCCC(C(=O)NC(C)(C)C)n1c(-c2ccccc2)nc2ccccc21 (stereo not given) -11.3%, CCOC(=O)c1cccc(NC(=O)CCc2nnc3ccc(N4CCOCC4)nn23)c1 2.15%, OC(c1ccc(Cl)c(F)c1)c1ncc(-c2ccccc2Cl)[nH]1 (stereo not given) 3.86%, Clc1c(OCCCn2ccnc2)ccc2ccccc12 -25.1%, O=C1CCC(C(=O)OCC(=O)Nc2ccc(OC(F)F)cc2)=NN1 -4.05%, Cn1c2c(c(=O)n(C)c1=O)C(c1cccc(F)c1)C(C#N)=C(N)O2 (stereo not given) -22.7%, O=[N+]([O-])c1cccc(C=NN=Cc2ccccc2O)c1 -3.02%, COc1ccc(Cl)cc1NC(=O)CCS(=O)(=O)c1cc2c(cc1C)NC(=O)CO2 -11.9%, CC(OC(=O)C1CC(=O)N(Cc2ccccc2)C1)C(=O)Nc1ccccc1[N+](=O)[O-] (stereo not given) -3.81%, COc1ccc(CNC(=O)/C(C#N)=C/c2cccc(OC)c2OC)cc1 -17%

Potency, active:
N#Cc1c(-c2cccs2)nc(SCC(=O)c2ccc(Br)cc2)[nH]c1=O 26.7 µM, Cc1nc2ccccc2c(=O)n1CCCn1ccnc1 21.2 µM, Cc1ccc(NC(=O)NC(=O)N(C2CCCCC2)S(=O)(=O)c2ccccc2)cc1 29.9 µM, CN(C)c1ccc(C(=S)N2CCN(C(=S)Nc3ccc(Cl)cc3)CC2)cc1 6.7 µM, CCS(=O)(=O)c1cc([N+](=O)[O-])c(Sc2ccccc2N)s1 23.8 µM, COc1cc(/C=N\Nc2nc(-c3cccs3)c(NC(C)=O)s2)ccc1O 26.7 µM, Cc1ccc(-n2c(N)c(C(=O)N3CCOCC3)sc2=S)c(C)c1 18.9 µM, CSc1ncc(Sc2ccccc2)c(C(=O)O)n1 23.8 µM, O=C(CCc1nnc(Cc2ccc3c(c2)OCO3)o1)NCCc1ccccc1Cl 21.2 µM, C=CCn1c(SCc2ccccc2)nc2c1c(=O)[nH]c(=O)n2C 26.7 µM, COc1ccc(C2C(C#N)=C(N)N(c3ncn[nH]3)C3=C2C(=O)CCC3)cc1 (stereo not given) 26.7 µM, COc1ccc2[nH]c(=S)cc(C)c2c1 4.74 µM, CCOC(=O)c1sc(=S)n(-c2cccc(OC)c2)c1N 14.1 µM, O=C(Cn1cnc2ccccc2c1=O)Nc1cccc(S(=O)(=O)N2CCCCC2)c1 26.7 µM, C=C1c2c(Cl)ccc(O)c2C(O)=C2C(=O)[C@]3(O)C(O)=C(C(N)=O)C(=O)[C@@H](N(C)C)[C@@H]3[C@@H](O)C12 (stereo not given in full) 23.8 µM, COc1ccc(C(=O)c2c(C)c(CCC#N)n3ccccc23)c(OC)c1 29.9 µM, CCOc1ccc2nc(NCCNC(=O)C(C)(C)C)c(C)cc2c1 26.7 µM
